Reference: PubChem BioAssay (NCI)
Several values for one entry are separate records, joined by “and”; a condition that tells them apart may be missing. Equal values may be shown once. Compounds without any hit were thinned out: in the full panel of roughly 79,000, 15% have a hit. Some structures have more than one record in an assay (separate samples or runs), and their calls can disagree. Activity calls are given as the source filed them. No stated cut-off is given here; in the data, active means growth inhibition above about 70%; inactive means the rest.

Assay: NCI Yeast Anticancer Drug Screen. Data for the mlh1 rad18 strain (AID 175)
Conditions: S. cerevisiae mlh1 rad18 strain growth inhibition; at 5.0 µM (retest, dose inferred, filed as 0.5); stronger effect = higher value
Procedure, shortened: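 A repair-deficient yeast strain is exposed to test compound, and growth is scored relative to vehicle-treated controls.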

Structure (SMILES)	growth inhibition
O=C1C(CN2CCCCC2)CCCC1CN1CCCCC1 (stereo unspecified)	-1% (inactive)
NC(=O)c1cc(Br)cc(Br)c1O	-10% (inactive)
CN(C)c1ccc(/C=C/c2ccc3ccccc3[n+]2C)cc1	-15% (inactive)
C1=C(CN2CCCCC2)COc2ccccc21	20% (inactive)
O=C1Nc2ccccc2C1(O)C/C(=N/O)c1ccc2ccccc2c1 (stereo unspecified)	40% (inactive)
CC(C)(S)C(N)C(=O)O (stereo unspecified)	-3% (inactive)
COC(=O)[C@@H](NS(=O)(=O)CC12CCC(CC1)C2(C)C)C(C)(C)C	0% (inactive)
CN(CCN1C(=O)c2cccc3cccc(c23)C1=O)CCN1C(=O)c2cccc3cccc(c23)C1=O	47% (inactive)
CN(C)CCCN=c1c2ccccc2n(O)c2cccc([N+](=O)[O-])c12	7% (inactive)
O=C(/C=C/c1ccc(Cl)cc1)NC1C=Nc2ccc([N+](=O)[O-])cc2NC1=O (stereo unspecified)	13% (inactive)
O=C(CC(=O)CC(O)(c1ccccc1)c1ccccc1)CC(=O)c1ccccc1	30% (inactive)
O=C(c1ccc(Cl)cc1)C(O)c1ccc(Cl)cc1 (stereo unspecified)	-6% (inactive) and -12% (inactive)
COc1ccc2c(c1)C(Cc1ccc(Oc3ccc(CC4c5cc(OC)ccc5CC[N+]4(C)C)cc3)cc1)[N+](C)(C)CC2 (stereo unspecified)	-10% (inactive)
O=C(NO)c1cccnc1	3% (inactive)
Oc1c(Cl)c(Cl)c(Cl)c2ccccc12	87% (active)
CSC1SCC2C(=O)N(C)C(C(C)C)C(=O)OCC(NC(=O)c3cnc4ccccc4n3)C(=O)NC(C)C(=O)N(C)C1C(=O)N(C)C(C(C)C)C(=O)OCC(NC(=O)c1cnc3ccccc3n1)C(=O)NC(C)C(=O)N2C (stereo unspecified)	6% (inactive) and 98% (active)
O=C(O)C1(Cc2ccccc2)Cc2cc3c(cc2C1)CCC3	8% (inactive)
CC1=C(C(=O)Nc2c(C)cccc2C)C(c2ccc3c(c2)OCO3)C(C(=O)Nc2c(C)cccc2C)=C(C)N1	7% (inactive)
COc1cc2c(c3c1/c(=N/N(C)C)c1ccccc1n3C)C=CC(C)(C)O2	38% (inactive)

Structure (SMILES)	growth inhibition
CC(=O)Nc1nc(N)c2ncn(C3OC(C(O)CO)C(O)C3O)c2n1 (stereo unspecified)	-1% (inactive)
CC(C)(Cc1nocc1C(C)(C)CC#N)c1cc(CC(C)(C)C2(C)OCCO2)no1	-3% (inactive)
CCOC(=O)c1c[nH]c2c(ccc3cccnc32)c1=O	2% (inactive) and -1% (inactive)
Cc1ncc(C[n+]2cccc(CCO)c2C)c(N)n1	10% (inactive) and 15% (inactive)
Clc1ccc2c(c1)[nH]c1c2nc2ccccn21	11% (inactive)
O=C(O)c1ccccc1C(=O)O	-2% (inactive)
COC1/C=C/OC2(C)Oc3c(C)c(O)c4c(c3C2=O)C(=O)C=C(NC(=O)/C(C)=C\C=C\C(C)C2OC(C)(C)OC(C2C)C(C)C(OC(C)=O)C1C)C4=O (stereo unspecified)	3% (inactive)
CCN(CC)CCCn1c2cc(=O)c(=O)cc-2[nH]c2cc(C)ccc21	3% (inactive)
O=[N+]([O-])c1ccc(N/N=C/CC(O)(C(F)(F)F)C(F)(F)F)c([N+](=O)[O-])c1	3% (inactive)
OCc1ccccc1C(c1ccccc1)c1ccccc1	6% (inactive)
COc1ccc2[nH]c3c(C)c4ccncc4c(C)c3c2c1	55% (inactive)
CC(C)CCC[C@@H](C)[C@H]1CC[C@H]2[C@@H]3CC=C4N5CCCN=C5CC[C@]4(C)[C@H]3CC[C@]12C	-8% (inactive)
CC(C)CCCC(C)C1CCC2C3CC=C4CC([n+]5cccc6ccccc65)CCC4(C)C3CCC12C (stereo unspecified)	74% (active)
O=C1/C(=C/c2ccc(Cl)cc2)CNC/C1=C\c1ccc(Cl)cc1	91% (active) and 66% (inactive)
CCn1c2ccccc2c2ccc(N=Cc3ccc(N(C)C)cc3)cc21	5% (inactive)
O=C1NC(=O)c2cc([N+](=O)[O-])ccc21	-4% (inactive)
O=c1[nH]c(SCc2c(Cl)c(Cl)c(Cl)c(Cl)c2Cl)nc(=S)[nH]1	2% (inactive)
Cn1c2nc3ccccc3c-2cc2ccccc21	48% (inactive)
O=Cc1cc(Br)ccc1O	17% (inactive) and 11% (inactive)

Same assay, conditions: S. cerevisiae mlh1 rad18 strain growth inhibition; at 50.0 µM (retest, dose inferred, filed as 5.0); stronger effect = higher value

Structure (SMILES)	growth inhibition
O=C1C(CN2CCCCC2)CCCC1CN1CCCCC1 (stereo unspecified)	29% (inactive)
NC(=O)c1cc(Br)cc(Br)c1O	85% (active)
CN(C)c1ccc(/C=C/c2ccc3ccccc3[n+]2C)cc1	98% (active)
C1=C(CN2CCCCC2)COc2ccccc21	54% (inactive)
O=C1Nc2ccccc2C1(O)C/C(=N/O)c1ccc2ccccc2c1 (stereo unspecified)	64% (inactive)
CC(C)(S)C(N)C(=O)O (stereo unspecified)	-1% (inactive)
COC(=O)[C@@H](NS(=O)(=O)CC12CCC(CC1)C2(C)C)C(C)(C)C	83% (active)
CN(CCN1C(=O)c2cccc3cccc(c23)C1=O)CCN1C(=O)c2cccc3cccc(c23)C1=O	97% (active)
CN(C)CCCN=c1c2ccccc2n(O)c2cccc([N+](=O)[O-])c12	6% (inactive)
O=C(/C=C/c1ccc(Cl)cc1)NC1C=Nc2ccc([N+](=O)[O-])cc2NC1=O (stereo unspecified)	88% (active)
O=C(CC(=O)CC(O)(c1ccccc1)c1ccccc1)CC(=O)c1ccccc1	97% (active)
O=C(c1ccc(Cl)cc1)C(O)c1ccc(Cl)cc1 (stereo unspecified)	53% (inactive) and 49% (inactive)
COc1ccc2c(c1)C(Cc1ccc(Oc3ccc(CC4c5cc(OC)ccc5CC[N+]4(C)C)cc3)cc1)[N+](C)(C)CC2 (stereo unspecified)	95% (active)
O=C(NO)c1cccnc1	5% (inactive)
Oc1c(Cl)c(Cl)c(Cl)c2ccccc12	98% (active)
CSC1SCC2C(=O)N(C)C(C(C)C)C(=O)OCC(NC(=O)c3cnc4ccccc4n3)C(=O)NC(C)C(=O)N(C)C1C(=O)N(C)C(C(C)C)C(=O)OCC(NC(=O)c1cnc3ccccc3n1)C(=O)NC(C)C(=O)N2C (stereo unspecified)	98% (active) and 97% (active)
O=C(O)C1(Cc2ccccc2)Cc2cc3c(cc2C1)CCC3	8% (inactive)
CC1=C(C(=O)Nc2c(C)cccc2C)C(c2ccc3c(c2)OCO3)C(C(=O)Nc2c(C)cccc2C)=C(C)N1	7% (inactive)
COc1cc2c(c3c1/c(=N/N(C)C)c1ccccc1n3C)C=CC(C)(C)O2	93% (active)

Structure (SMILES)	growth inhibition
CC(=O)Nc1nc(N)c2ncn(C3OC(C(O)CO)C(O)C3O)c2n1 (stereo unspecified)	3% (inactive)
CC(C)(Cc1nocc1C(C)(C)CC#N)c1cc(CC(C)(C)C2(C)OCCO2)no1	-4% (inactive)
CCOC(=O)c1c[nH]c2c(ccc3cccnc32)c1=O	84% (active) and 79% (active)
Cc1ncc(C[n+]2cccc(CCO)c2C)c(N)n1	63% (inactive) and 48% (inactive)
Clc1ccc2c(c1)[nH]c1c2nc2ccccn21	98% (active)
O=C(O)c1ccccc1C(=O)O	7% (inactive)
COC1/C=C/OC2(C)Oc3c(C)c(O)c4c(c3C2=O)C(=O)C=C(NC(=O)/C(C)=C\C=C\C(C)C2OC(C)(C)OC(C2C)C(C)C(OC(C)=O)C1C)C4=O (stereo unspecified)	92% (active)
CCN(CC)CCCn1c2cc(=O)c(=O)cc-2[nH]c2cc(C)ccc21	52% (inactive)
O=[N+]([O-])c1ccc(N/N=C/CC(O)(C(F)(F)F)C(F)(F)F)c([N+](=O)[O-])c1	98% (active)
OCc1ccccc1C(c1ccccc1)c1ccccc1	94% (active)
COc1ccc2[nH]c3c(C)c4ccncc4c(C)c3c2c1	99% (active)
CC(C)CCC[C@@H](C)[C@H]1CC[C@H]2[C@@H]3CC=C4N5CCCN=C5CC[C@]4(C)[C@H]3CC[C@]12C	98% (active)
CC(C)CCCC(C)C1CCC2C3CC=C4CC([n+]5cccc6ccccc65)CCC4(C)C3CCC12C (stereo unspecified)	89% (active)
O=C1/C(=C/c2ccc(Cl)cc2)CNC/C1=C\c1ccc(Cl)cc1	75% (active) and 88% (active)
CCn1c2ccccc2c2ccc(N=Cc3ccc(N(C)C)cc3)cc21	37% (inactive)
O=C1NC(=O)c2cc([N+](=O)[O-])ccc21	12% (inactive)
O=c1[nH]c(SCc2c(Cl)c(Cl)c(Cl)c(Cl)c2Cl)nc(=S)[nH]1	86% (active)
Cn1c2nc3ccccc3c-2cc2ccccc21	83% (active)
O=Cc1cc(Br)ccc1O	94% (active) and 93% (active)
